PubChem BioAssay (NCATS)
Records with an inconclusive call do not appear. The source made the active and inactive calls. The call rests on the fitted dose curve; in most records, active means well fitted curve in the direction sought with a large enough effect; inconclusive means small, poorly fitted or top-dose-only effect, or another doubt; inactive means no such curve, though single readings can be large or run the other way.
On the % scale 0 is the no-effect control and ±100 the full control effect.

Each compound was assayed against Metallo-beta-lactamase type 2 (Klebsiella pneumoniae) (UniProt C7C422) (assay: qHTS to identify inhibitors of the New Delhi Metallo-beta-lactamase (NDM): assay validation screen against the NCATS LOPAC Collection (AID 1794843;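 further: nitrocefin turnover by NDM-1 measured as 485 nm absorbance at plateau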)). Details: NDM-1 enzyme, nitrocefin hydrolysis, absorbance 485 nm; series mostly up to 38.4 µM; activity change, negative = inhibition: at the top concentration.
Metallo-beta-lactamase type 2 (Klebsiella pneumoniae), sequence (C7C422 whole entry, looked up): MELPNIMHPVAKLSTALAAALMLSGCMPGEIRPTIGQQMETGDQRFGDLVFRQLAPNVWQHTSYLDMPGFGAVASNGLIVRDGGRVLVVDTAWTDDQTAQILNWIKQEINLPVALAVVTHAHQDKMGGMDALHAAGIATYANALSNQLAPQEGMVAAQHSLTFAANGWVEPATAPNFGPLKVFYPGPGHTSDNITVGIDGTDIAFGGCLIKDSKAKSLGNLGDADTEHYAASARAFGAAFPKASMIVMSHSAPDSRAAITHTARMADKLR
Summary of the method: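 Enzyme 2 nM final, 50 mM HEPES pH 7.0, 1 uM ZnSO4, 0.01% Tween20; cpds in DMSO, preincub w/ enzyme; + nitrocefin (50 uM stock); A485 at plateau; no-enzyme column as blank.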
In the case of `C[C@H](O)C(=O)C1=Nc2c(nc(N)[nH]c2=O)NC1`, the “activity change, negative = inhibition” value is reported as 17.6% (inactive).
`CCCCOc1cc(CC2CNC(=O)N2)ccc1OC` (stereo not given) was tested, and the “activity change, negative = inhibition” value was 0.495% (inactive).
In the case of `CC(N)=NCCCC[C@@H](N)C(=O)O`, the “activity change, negative = inhibition” value is reported as -22.4% (inactive).
`Nc1nc2c(nc(Br)n2C2OC3COP(=O)(O)O[C@@H]3C2O)c(=O)[nH]1` (stereo not given in full) was tested, and the “activity change, negative = inhibition” value was 0.198% (inactive).
With `Cn1cc(C(F)(F)F)nc1-c1ccc(OCC(O)CNCCOc2ccc(O)c(C(N)=O)c2)cc1` (stereo not given) the “activity change, negative = inhibition” value was 2.14% (inactive).
`O=C(O)/C(=C/c1c(C(=O)O)[nH]c2cc(Cl)cc(Cl)c12)c1ccccc1` was tested, and the “activity change, negative = inhibition” value was 10.7% (inactive).
`Nc1ncnc2c1nc(Sc1ccc(Cl)cc1)n2[C@H]1OC2COP(=O)(O)O[C@@H]2C1O` (stereo not given in full) was tested, and the “activity change, negative = inhibition” value was -1.09% (inactive).
With `CCCN(CCc1ccccc1)C1CCc2c(O)cccc2C1` (stereo not given) the “activity change, negative = inhibition” value was -6.06% (inactive).
`O=c1cc(O)cc(/C=C/c2ccc(O)c(O)c2)o1` was tested, and the “activity change, negative = inhibition” value was -12.8% (inactive).
For `COc1ccc(C(=O)NCc2cccnc2)cc1C(=O)NCc1cccnc1`, the “activity change, negative = inhibition” value was 1.44% (inactive).
In the case of `O=C(O)c1cc(=O)cc(C(=O)O)[nH]1`, the “activity change, negative = inhibition” value is reported as -19.1% (inactive).
`CC(C)C[C@H](NC(=O)C1OC1C(=O)O)C(=O)NCCCCN=C(N)N` (stereo not given in full) was tested, and the “activity change, negative = inhibition” value was 1.88% (inactive).
With `Nc1ncnc2c1ncn2C1CCCC1` the “activity change, negative = inhibition” value was -8.91% (inactive).
With `COc1cc(C(O)C(=O)O)ccc1O` (stereo not given) the “activity change, negative = inhibition” value was 1.88% (inactive).
With `Nc1nc2c(cnn2CCc2ccccc2)c2nc(-c3ccco3)nn12` the “activity change, negative = inhibition” value was 4.89% (inactive).
For `CC(/C=C/c1cccc(Oc2ccc(F)cc2)c1)N(O)C(N)=O` (stereo not given), the “activity change, negative = inhibition” value was -1.62% (inactive).
`CC(C)C[C@H](NC(=O)[C@H](O)[C@H](N)Cc1ccccc1)C(=O)O` was tested, and the “activity change, negative = inhibition” value was -2.06% (inactive).
With `NOCC(=O)O` the “activity change, negative = inhibition” value was -8.38% (inactive).
In the case of `NC1(C(=O)O)CC1`, the “activity change, negative = inhibition” value is reported as -0.11% (inactive).
With `NC(C(=O)N[C@@H]1C(=O)N2C(C(=O)O)=C(Cl)CS[C@H]12)c1ccccc1` (stereo not given in full) the “activity change, negative = inhibition” value was 12.3% (inactive).
In the case of `O=C(O)c1cc2cc(F)ccc2[nH]1`, the “activity change, negative = inhibition” value is reported as 1.36% (inactive).
For `CN1CCc2cc(Cl)c(O)cc2[C@@H](c2ccccc2)C1`, the “activity change, negative = inhibition” value was -4.34% (inactive).
With `COc1ccc(NC(=O)c2ccc(-c3ccc(-c4noc(C)n4)cc3C)cc2)cc1N1CCN(C)CC1` the “activity change, negative = inhibition” value was 5.19% (inactive).
With `NC(N)=NC(N)=Nc1ccccc1` the “activity change, negative = inhibition” value was -2.77% (inactive).
In the case of `CCCCC[C@H](CC(=O)NO)C(=O)N[C@H](C(=O)N1CCC[C@H]1CO)C(C)C`, the “activity change, negative = inhibition” value is reported as -5.69% (inactive).
For `COc1cc2c(CCNC(C)=O)c[nH]c2cc1O`, the “activity change, negative = inhibition” value was 2.42% (inactive).
`CCCCCCCCCC[Si](C)(C)CCC(=O)NC(Cc1ccc(C)cc1)c1ccccc1` (stereo not given) was tested, and the “activity change, negative = inhibition” value was -4.22% (inactive).
For `O=C(O)C1=CCCN(CCON=C(c2ccccc2)c2ccccc2)C1`, the “activity change, negative = inhibition” value was -0.148% (inactive).
In the case of `O=S(=O)(c1cccc2c(Cl)cccc12)N1CCCNCC1`, the “activity change, negative = inhibition” value is reported as 6.62% (inactive).
For `Cn1c(=O)c2[nH]c(C3CCCC3)nc2n(C)c1=O`, the “activity change, negative = inhibition” value was -2.55% (inactive).
With `CC1CNCCN1S(=O)(=O)c1cccc2cnccc12` (stereo not given) the “activity change, negative = inhibition” value was -6.54% (inactive).
In the case of `COc1ccc(-c2ccc(N)[n+](CCCC(=O)O)n2)cc1`, the “activity change, negative = inhibition” value is reported as -7.32% (inactive).
With `O=C(OCCN1CCOCC1)C1(c2ccccc2)CCCCC1` the “activity change, negative = inhibition” value was -9.96% (inactive).
`NC(=O)c1cc[n+](CC2=C(C(=O)O)N3C(=O)[C@@H](NC(=O)[C@@H](c4ccccc4)S(=O)(=O)[O-])[C@H]3SC2)cc1` was tested, and the “activity change, negative = inhibition” value was 2.52% (inactive).
With `O=C(O)c1ccccc1Nc1cccc(OCc2ccc3ccccc3n2)c1` the “activity change, negative = inhibition” value was 0.94% (inactive).
